# aSyn UTR act – Activators via SNCA 5'UTR binding, MLPCN; alpha-synuclein 5'UTR reporter, activators screen; activity score, % (tested at 7.5 µM), hits read low; hit rate 7.1% among 300,000; AID 1814; in the data active = activity score below about -60%
# An asterisk follows results filed as active. A selection follows.
SMILES,aSyn UTR act
CCCCc1ccc(NC(=O)C2CCCC2)cc1,-68.6*
CC(C)C/C=C1\CCc2c([nH]c3ccccc23)C1=O,-229.2*
CS(=O)(=O)N1N=C(c2ccc(Br)cc2)CC1c1cccs1 (centres undefined),-117.5*
Cc1ccc(C(=O)Nc2cccc(C(F)(F)F)c2)cc1Nc1ncnc2nc[nH]c12,77.9
CCc1cccc(NC(=O)c2ccc3c(=O)n4c(nc3c2)CCCCC4)c1,-127.4*
Cc1nc(SCC(=O)c2ccc(Cl)s2)c2oc3ccccc3c2n1,-93.9*
CC(=O)c1cccc(NC(=S)NC(=O)c2ccccc2C)c1,-63.6*
C/C(=N\OCc1nc2ccccc2c(=O)n1/N=C/c1cc([N+](=O)[O-])ccc1O)c1ccccc1,-61.8*
Cc1cc(CNC(=O)Cc2c(F)cccc2Cl)nn1C,-71.6*
O=C(NCCc1c[nH]c2ccccc12)c1cc(Cl)c2c(c1)OCO2,-110.0*
Cn1c(SCC(=O)c2ccccc2)nnc1-c1ccccn1,-128.1*
Cn1c(O)c(N=NC(=O)c2ccco2)c2ccccc21,-80.0*
CC1Cc2cc(/C=C3/SC(=S)N(C)C3=O)ccc2O1 (centres undefined),-86.0*
CCN(CC)C(=S)SSC(=S)N(CC)CC,96.8
N#C/C(=C/c1ccc(N2CCCCC2)o1)C(=O)Nc1ccc(Cl)cc1,-152.0*
O=C(CSCc1ccco1)c1ccc(Cl)s1,-115.6*
Cc1ccc(NC(=O)c2c(Cl)nc3ccccn23)cc1,-153.3*
Cc1ccc(NC(=O)C(C)OC(=O)c2n[nH]c3ccccc23)cc1 (centres undefined),-70.9*
CCc1cc(C(=O)Cc2nc3ccccc3[nH]2)c(O)cc1O,-183.4*
CN(C(=O)C1CCC(=O)N(Cc2cccc(F)c2)C1)C1CCCCC1 (centres undefined),-125.6*
Cc1ccnc2nc(NC(=O)c3ccco3)nn12,-80.8*
O=C1/C(=N\S(=O)(=O)c2cccs2)C([n+]2cccc(Cc3ccccc3)c2)=C([O-])c2ccccc21,84.7
O=C(Nc1nccs1)c1sc2ccccc2c1Cl,52.5
Cc1[nH]nc2nc(SCC(=O)NCCC3=CCCCC3)n(-c3ccc(Br)cc3)c(=N)c12,74.5
O=C1c2cccc3c(N4CCCCC4)ccc(c23)C(=O)N1c1ccc(O)cc1,-72.4*
SMILES,aSyn UTR act
Nc1c(C(=O)Nc2ccccc2)sc2ncc([N+](=O)[O-])cc12,-63.2*
CCn1c(SCC(=O)Nc2ccc(C)cc2)nc(O)cc1=O,-70.6*
Cc1csc(NC(=O)Cc2ccc(Cl)cc2)n1,-81.4*
CCOc1ccccc1-n1nnnc1SCc1nc2ccccc2s1,-233.5*
O=C(c1ccc2c(c1)OCCCO2)c1cccs1,-118.0*
O=c1c2ccccc2nnn1COc1cccc2ccccc12,-146.7*
Cc1nn(-c2nc3ccccc3s2)c(N)c1-c1ccccc1,-224.2*
CCN(CC)c1ccc(C(=S)NC2CCCCC2)cc1,-64.0*
Cc1ccc(OCCOc2cccc(Br)c2)c([N+](=O)[O-])n1,-189.9*
COc1cc(SC)ccc1C(=O)OCC(=O)NC1CCCC1,-93.7*
CCn1c(=O)c2cc(C(=O)NCCCOC)sc2c2ccccc21,-84.5*
COC(=O)c1cc(CSc2nc3ccccc3[nH]2)oc1C,-173.3*
Cc1ccc(C(=O)O/N=C(\N)c2ccccn2)c(Cl)c1,107.6
Cc1ccccc1NC(=S)c1ccc2ccccc2n1,-109.8*
O=C(N/N=C/c1ccc(O)cc1)c1cccc(N/N=C/c2ccc(O)cc2)c1,-107.7*
N#Cc1c(NC(=O)c2cnccn2)sc2c1CCCC2,-127.8*
Cc1nn(-c2ccc(Cl)c(Cl)c2)c(=O)c2ccccc12,-64.4*
O=C(Nc1cccc2nsnc12)c1cccs1,-143.2*
Cc1ccc(C(=O)N/N=c2\sc3ccccc3n2C)cc1,-61.8*
Cn1nc(C(=O)Nc2ccc(S(=O)(=O)NCc3ccco3)cc2)c2ccccc2c1=O,-96.4*
COC(=O)Cc1c(C)c2ccc(OC3CCCCC3=O)c(C)c2oc1=O (centres undefined),-65.1*
O=C1c2ccccc2-c2nc3ccccc3cc21,-114.2*
CCc1ccc(NC(=O)c2ccccc2NC(=O)C2CCCO2)cc1 (centres undefined),-244.4*
S=C(NNc1ccc2ccccc2c1)NC1CCCCC1,-216.5*
COc1ccc2cc(C#N)c(SCC(=O)Nc3nonc3C)nc2c1,-79.4*
SMILES,aSyn UTR act
Cc1ccsc1CN(C)C(=O)CCc1nnc(COc2ccccc2)o1,-62.3*
Cc1cc(/C=N/Nc2nc(N)ncc2[N+](=O)[O-])c(C)n1-c1ccccc1F,72.7
CCn1c(=N)n(CC(=O)c2cccc([N+](=O)[O-])c2)c2ccccc21,-82.6*
O=C(CCC1CCCCC1)Nc1nccs1,-61.7*
O=C(COC(=O)c1ccccc1Cl)Nc1nccs1,-91.5*
CCN(CC)CCn1c(=N)n(CC(=O)c2ccc(C)cc2)c2ccccc21,-125.0*
O=C1N=c2ccccc2=C1c1sc(Nc2cccc(O)c2)nc1O,-90.5*
COc1ccc(C(=O)Nc2cc(C)on2)c(OC)c1,-141.2*
COc1ccc(/C=C/C(=O)c2c(C)nc3ccccn23)cc1,-307.6*
CC1(C)CC(/C=C/c2ccccc2)=Nc2ccccc2N1,-154.5*
Cc1ccc(S(=O)(=O)N2CCCCC2CCNC(=O)C(=O)NCc2ccco2)cc1 (centres undefined),-66.5*
COc1ccc(NC(=O)Nc2nccs2)cc1,-93.9*
Cc1cccnc1NC(=O)Nc1ccc(Cl)cc1,-84.1*
CCN(CC)C(=S)SCC(=O)c1ccccc1,-165.0*
CC(=O)Nc1ccc2nc(C)n(Cc3ccc(Cl)cc3)c(=O)c2c1,-77.8*
O=C(CSc1nnc(-c2ccccc2O)o1)N1CCOCC1,-69.4*
O=C(N/N=C/c1c[nH]c2ccccc12)c1ccc(Cl)cc1,-77.0*
N/C(=N\OC(=O)c1cccs1)c1cccc(Br)c1,-128.2*
O=C(Nc1nc(-c2ccccc2)cs1)c1cccs1,-143.9*
OCc1cn(-c2ccccc2)nc1-c1ccc(Br)cc1,-116.7*
Cc1ccc(C2=NN(C(=S)Nc3ccccc3)C(c3ccco3)C2)cc1 (centres undefined),-177.9*
O=C(NCc1ccccc1)C(=O)Nc1cccc(C(=O)O)c1,74.1
O=C(Nc1nc(-c2ccccn2)cs1)C12CC3CC(CC(O)(C3)C1)C2,-68.2*
O=C(Nc1ccccc1O)c1c(O)c2c([nH]c1=O)CCCC2,-182.0*
Cc1ccc(-c2cnc(N)n2C)cc1C,-71.2*
SMILES,aSyn UTR act
Cc1ccc(OCc2csc(N)n2)cc1,-107.6*
CN1CCN(c2nc(Nc3cccc(C(F)(F)F)c3)nc(N3CCOCC3)n2)CC1,-69.3*
Fc1ccc(N2CCN(C3=Nc4cccc5cccc3c45)CC2)cc1,-173.5*
Cc1cc(/C=C(\C#N)C(=O)NCc2cccs2)c(C)n1-c1ccccc1F,-239.6*
COc1ccc(C(=O)Nn2c(SCc3cccc([N+](=O)[O-])c3)nc3ccccc3c2=O)cc1,66.2
CCc1cc2c(=O)n(CC(C)C)cnc2s1,-100.7*
CN1CCc2nc(NC(=O)c3cccc(OC(F)F)c3)sc2C1,-66.7*
O=C(Nc1ccc2c(c1)OCCO2)c1cc2sccc2n1Cc1ccccc1,-102.4*
Clc1ccc(-c2cnc3n2CCC3)cc1,-103.1*

# Screens as filed in PubChem BioAssay.
